{"source": "PubChem BioAssay AID504725", "about": "(Broad Institute, 2011)", "note": "Measured potencies and affinities stand elsewhere. Values without a mark were called inactive. No rule for the calls is given here.", "data": [{"target": "KSHV LANA C-terminal domain (residues 932-1162) binding to LBS DNA (UniProt O40947)", "assay": "inhibitors of C-LANA binding to LBS DNA, dose response, biochemical, fluorescence polarization, cherry-picked samples (AID 504725)", "settings": "MBP-C-LANA / FAM-LBS DNA fluorescence polarization; series mostly up to 35 µM; activity change, negative = inhibition: at the top concentration", "units": {"activity change, negative = inhibition": "%"}, "values": [{"molecule": "Cc1cc(OCC(=O)OC(C)(C)C)c2c3c(c(=O)oc2c1)CCC3", "activity change, negative = inhibition": 4.26}, {"molecule": "CCCCc1ccc(C(=O)O)nc1", "activity change, negative = inhibition": -11.9}, {"molecule": "CC(C)CC(=O)Nc1ccc(S(=O)(=O)N2CC3CC(C2)c2cccc(=O)n2C3)cc1", "note": "(stereo not drawn)", "activity change, negative = inhibition": -0.361}, {"molecule": "CC(OC(=O)c1cn(C)c2ccccc12)C(=O)N1CCCC1", "note": "(stereo not drawn)", "activity change, negative = inhibition": 1.34}, {"molecule": "Cc1cc(=O)oc2cc(OCC(=O)N3CCN(Cc4ccc5c(c4)OCO5)CC3)ccc12", "activity change, negative = inhibition": 4.13}, {"molecule": "O=c1[nH]c(=O)n(C2CCCCC2)c(O)c1C=Nc1ccc(N2CCOCC2)cc1", "activity change, negative = inhibition": -1.79}, {"molecule": "O=c1c2ccccc2nc(/C=C\\c2ccccc2[N+](=O)[O-])n1-c1ccccc1O", "activity change, negative = inhibition": -4.88}, {"molecule": "COC(=O)C1=C(c2ccc(OC(F)(F)F)cc2)C[C@@H]2CC[C@H]1N2C(=O)NC1CCCCC1", "activity change, negative = inhibition": -1.08}, {"molecule": "COCCNC(=O)Cn1cc(/C=C2\\C(=O)NC(=O)N(c3cccc(C)c3C)C2=O)c2ccccc21", "activity change, negative = inhibition": 0.685}, {"molecule": "CCOC(=O)c1c(/N=C/c2c(O)n(-c3cccc(C)c3)c(=O)[nH]c2=O)sc2c1CCCC2", "activity change, negative = inhibition": -1.71}, {"molecule": "CCn1c(O)c(N=Nc2cccc(S(=O)(=O)N3CCOCC3)c2)c(=O)n(CC)c1=S", "activity change, negative = inhibition": 0.812}, {"molecule": "CN(C)C1C(=O)C(C(N)=O)=C(O)C2(O)C(=O)C3=C(O)c4c(O)cccc4C(C)(O)C3C(O)C12", "note": "(stereo not drawn)", "activity change, negative = inhibition": 1.03}, {"molecule": "CC(Cc1ccccc1)NC(=O)NC(C)Cc1ccccc1", "note": "(stereo not drawn)", "activity change, negative = inhibition": -8.14}]}]}
